Compound activity (PubChem)
FBW7 act: activators of human E3 ligase FBW7; Q969H0; AlphaScreen FBW7–phospho-cyclin E peptide binding, activator screen; normalized activity (activation), % at 26.1 µM; hit rate 0.13% among 650,000; in the data active = normalized activity above about 1.9%;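 note: purified mutant Fbw7 with reduced substrate affinity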
MITF inh: inhibitors of human MITF | O75030 | AlphaScreen MITF homodimerization, bead proximity signal | inhibition, % at 2.6 µM | hit rate 0.91% among 650,000; in the data active = inhibition above about 50%
GPR151 ag: activators of human GPR151; hit rate 1% among 650,000; Q8TDV0; AID 1508602; PathHunter beta-arrestin GPR151 cells, luminescence; activation, % at 11.2 µM; in the data active = activation above about 4.9%
Target sequence (Q8TDV0 whole entry, looked up): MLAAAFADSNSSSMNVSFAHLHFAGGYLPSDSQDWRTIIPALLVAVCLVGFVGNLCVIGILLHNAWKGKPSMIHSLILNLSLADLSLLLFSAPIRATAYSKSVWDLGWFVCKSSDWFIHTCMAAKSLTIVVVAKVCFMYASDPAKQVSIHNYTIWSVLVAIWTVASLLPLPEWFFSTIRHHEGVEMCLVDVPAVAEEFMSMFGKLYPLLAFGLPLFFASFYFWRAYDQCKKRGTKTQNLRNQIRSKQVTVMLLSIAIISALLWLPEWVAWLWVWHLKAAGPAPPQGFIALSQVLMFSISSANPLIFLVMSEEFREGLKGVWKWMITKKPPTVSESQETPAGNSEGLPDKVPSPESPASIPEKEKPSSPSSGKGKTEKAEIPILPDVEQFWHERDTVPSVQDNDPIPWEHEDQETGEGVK
TEAD-YAP inh: TEAD-YAP interaction inhibition | HEK-TIYL cells, TEAD-Gal4/YAP UAS-luciferase luminescence | AID 1259422 | inhibition, % at 9.12 µM | hit rate 1.4% among 640,000; in the data active = inhibition above about 32%
MITF inh conf: confirmation of human MITF inhibitors; inhibition, % at 2.6 µM; AID 1259372; hit rate 16% among 4,700; AlphaScreen MITF homodimerization, biotin/His-MITF beads; shares compounds with MITF inh;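 active = inhibition above a cutoff derived from the DMSO control wells, cut at about 28% in these data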;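 note: inhibitors lower the bead chemiluminescence by keeping MITF from dimerizing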
AS interf DR: counter-screen: compounds optically interfering with AlphaScreen; shares compounds with MITF inh; AlphaScreen optical interference counterscreen, cell-free; IC50, µM; hit rate 6% among 480; AID 1259373; call rule not given here
AlphaScreen intf2: optically interferes with AlphaScreen signal | shares compounds with MITF inh | LysRS AlphaScreen counterscreen, signal interference, triplicate | inhibition, % at 2.6 µM | hit rate 7.6% among 4,700;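 active = inhibition above a cutoff derived from the DMSO control wells, cut at about 30% in these data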
Each line names hits and unclear results; the compound was inactive in the other large screens (follow-up assays come after a bar, where shown). A selection: hits, their analogues and other compounds. The true share with any hit is near 3.5%.

CN1CCC(N(C)c2nc3nonc3nc2NCc2ccccc2)CC1	none
CC(=O)c1ccc(N2CCN(Cc3cc(F)ccc3F)CC2)cc1	MITF inh 60.6 | MITF inh conf inactive | AlphaScreen intf2 inactive
COc1cc(OC)c(OC)cc1CNCCc1ccccc1	none
COc1ccccc1CN1CCN(C(=O)COc2cccc(C)c2)CC1	MITF inh 80 | MITF inh conf inactive | AlphaScreen intf2 inactive
S=P(N/N=C/c1cccnc1)(c1ccccc1)c1ccccc1	none
CCOC(=O)C1=C(c2ccccc2)OC(N)=C(C(=O)OC)C12C(=O)Nc1ccccc12 (centres undefined)	none
COC(=O)C1C2C(=O)N(c3ccc([N+](=O)[O-])cc3)C(=O)C12c1ccc(C)cc1 (centres undefined)	none
COc1cccc(N2CCN(Cc3ccccc3F)CC2)c1	MITF inh 60 | MITF inh conf inactive | AlphaScreen intf2 inactive
Cc1cccc(C)c1NC(=O)c1c(O)c2ccccc2n(CCC(C)C)c1=O	none
CCCCCC(=O)N1c2ccc(C)cc2C2CN(C)CCC21 (centres undefined)	none
COc1cc(OC)c(CN2CCN(C)CC2)cc1Br	MITF inh 62 | MITF inh conf inactive | AlphaScreen intf2 inactive
CCOC(=O)C1C2NC(=S)N(CC)C1(C)Oc1ccc(Br)cc12 (centres undefined)	MITF inh 53 | MITF inh conf 31 | AS interf DR inactive | AlphaScreen intf2 inactive
COc1ccc(OCC(=O)N2CCN(Cc3cccc(OC)c3)CC2)cc1	none
COc1ccc(N2CCN(Cc3cccc(OC)c3)CC2)cc1	none
CCOC(=O)C1C2NC(=S)N(c3ccccc3)C1(C)Oc1cc(OC)ccc12 (centres undefined)	MITF inh 53 | MITF inh conf 47 | AS interf DR inactive | AlphaScreen intf2 inactive
c1ccc(CN2CCN(c3ccccc3)CC2)cc1	none
Cc1cccc(CN2CCN(C(=O)COc3ccccc3)CC2)c1	MITF inh 53 | MITF inh conf inactive | AlphaScreen intf2 inactive
CC(C)Sc1ccc(CC(=O)N2CCN(Cc3nc4ccccc4n3C)CC2)cc1	MITF inh 54.9 | MITF inh conf inactive | AlphaScreen intf2 inactive
Cc1ccc(-n2c(/C=C/c3ccc(Br)cc3)nc3ccccc3c2=O)cc1C	none
O=C(Nc1ccccn1)c1c(O)c2c(n(Cc3ccco3)c1=O)CCCC2	none
COc1ccc(-c2nc(CSCC(=O)N3CCC4(CC3)OCCO4)c(C)o2)cc1OC	none
CCN1CCN(Cc2ccc(F)c(Br)c2)CC1	none
CCC(C)N1CCN(Cc2ccc(OC)cc2)CC1 (centres undefined)	MITF inh 69 | MITF inh conf inactive | AlphaScreen intf2 inactive
Cc1cccc(OCC(=O)N2CCN(Cc3ccccc3Cl)CC2)c1	MITF inh 66 | MITF inh conf inactive | AlphaScreen intf2 inactive
COC(=O)C[C@@](O)(CCC(C)(C)O)C(=O)O[C@@H]1C(OC)=C[C@]23CCCN2CCc2cc4c(cc2[C@@H]13)OCO4	TEAD-YAP inh 101
CN1CCN(Cc2c(F)cccc2F)CC1	MITF inh 62 | MITF inh conf inactive | AlphaScreen intf2 inactive
CC(=O)c1ccc(N2CCN(Cc3cccc(O)c3)CC2)cc1	none
Cc1nn(CC(=O)N2CCC3(CC2)OCCO3)c(=O)c2cc3sccc3n12	MITF inh 65 | MITF inh conf inactive | AlphaScreen intf2 inactive
O=C(COc1ccc(Br)cc1)N1CCN(Cc2ccc3c(c2)OCO3)CC1	MITF inh 64 | MITF inh conf inactive | AlphaScreen intf2 inactive
O=C1NC(=O)N(c2cccc3ccccc23)C(=O)/C1=C\c1ccc(O)cc1	none
CCCC(=O)NC(Oc1ccccc1C(N)=O)C(Cl)(Cl)Cl (centres undefined)	none
OCC1OC(Oc2ccc(Br)cc2)C(O)C(O)C1O (centres undefined)	none
COc1ccc(OCC(=O)N2CCN(Cc3ccccc3C)CC2)cc1	MITF inh 54 | MITF inh conf inactive | AlphaScreen intf2 inactive
CCN1CCN(Cc2c(C)noc2C)CC1	MITF inh 83 | MITF inh conf inactive | AlphaScreen intf2 inactive
Cc1cccc(OCC(=O)N2CCN(Cc3ccncc3)CC2)c1	MITF inh 73 | MITF inh conf inactive | AlphaScreen intf2 inactive
COc1ccccc1C(=O)Nc1ccc(Cl)cc1C(=O)c1ccccc1Cl	none
COc1ccccc1OCC(=O)N1CCN(Cc2nc3ccccc3[nH]2)CC1	MITF inh 75.2 | MITF inh conf inactive | AlphaScreen intf2 inactive
CCCCC1(CCCC)C(=O)NC(=O)N(C)C1=O	none
CC1(C)C2([N+](=O)[O-])CN(CCCl)CC1([N+](=O)[O-])CN(CCCl)C2	none
COc1cccc(CN2CCN(c3ccc(C(C)=O)cc3)CC2)c1	MITF inh 64 | MITF inh conf inactive | AlphaScreen intf2 inactive
NCC(=O)c1ccc2c(c1)OCCO2	none
Cc1cc(I)ccc1-n1c(/C=C/c2cccc(F)c2)nc2ccccc2c1=O	none
O=c1c2ccccc2nc(/C=C/c2ccccc2O)n1-c1cccc([N+](=O)[O-])c1	none
CCOc1ccc(NC(=O)CCc2nc(C3=CCN(C)CC3)no2)cc1	MITF inh 82.7 | MITF inh conf 92.7 | AlphaScreen intf2 69.8
CCOCCCNC(C)c1cccnc1 (centres undefined)	none
Clc1cccc(CN2CCN(Cc3cccc(Br)c3)CC2)c1	none
Cc1cccc(OCC(=O)N2CCN(Cc3ccc(Br)cc3)CC2)c1	MITF inh 70 | MITF inh conf inactive | AlphaScreen intf2 inactive
COc1ccc(CN2CCN(C(C)C)C(CCO)C2)c(OC)c1 (centres undefined)	none
CC(=O)c1ccc(N2CCN(Cc3ccc(F)cc3F)CC2)cc1	MITF inh 54.6 | MITF inh conf inactive | AlphaScreen intf2 inactive
CCc1ccc(CN2CCN(Cc3cccc(Cl)c3)CC2)cc1	MITF inh 64 | MITF inh conf inactive | AlphaScreen intf2 inactive
c1ccc(CN2CCN(C3CCCCC3)CC2)cc1	MITF inh 75 | MITF inh conf inactive | AlphaScreen intf2 inactive
O=C(Nc1cccc(F)c1)N(Cc1ccco1)C1CCN(Cc2ccncc2)CC1	none
CCOc1ccc(CN2CCN(Cc3ccc(F)cc3)CC2)cc1	MITF inh 61 | MITF inh conf inactive | AlphaScreen intf2 inactive
Brc1cccc(CN2CCN(Cc3ccc4c(c3)OCO4)CC2)c1	MITF inh 64 | MITF inh conf inactive | AlphaScreen intf2 inactive
CCOC(=O)C1C2NC(=S)N(CCc3ccccc3)C1(C)Oc1ccc(Br)cc12 (centres undefined)	none
Cc1ccc2c(c1)c(=O)c1c3n2CCNC3CC1 (centres undefined)	none
COc1ccccc1CN1CCN(Cc2ccccc2OC)CC1	MITF inh 75.2 | MITF inh conf inactive | AlphaScreen intf2 inactive
CCC(C)N1CCN(Cc2ccccc2F)CC1 (centres undefined)	MITF inh 75.1 | MITF inh conf inactive | AlphaScreen intf2 inactive
COc1cccc(CN2CCN(Cc3ccc(C)cc3)CC2)c1	MITF inh 77 | MITF inh conf inactive | AlphaScreen intf2 inactive
